The record followed here is PubChem BioAssay (EPA / NIEHS).

Activity calls are given as the source filed them. The calls were made as follows: active = hit-call score of the fitted dose curve at least 0.9, where 1 is the maximum; inactive = score below 0.9.

Read-out in assay [1]: TIMP metallopeptidase inhibitor 1 (TIMP1), TIMP1 (gene 7076)
In words: BSK_hDFCGF_TIMP1: BioMAP Diversity Plus: hDFCGF Assay for TIMP metallopeptidase inhibitor 1 (TIMP1) Biomarker Activity (AID 2283062). The following applies: primary human foreskin fibroblasts; actives raise or lower the signal. The method in brief: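 Fibroblasts from human foreskin are treated with test chemical and harvested at 24 h. TIMP-1 is quantified by ELISA, and gain or loss of signal is scored against DMSO.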

Read-out in assay [2]: Monokine induced gamma interferon (MIG), CXCL9 (gene 4283)
The experiment in a line: BSK_hDFCGF_MIG: BioMAP Diversity Plus: hDFCGF Assay for Monokine induced gamma interferon (MIG) Biomarker Activity (AID 2283063). The note with it: primary human foreskin fibroblasts; actives raise or lower the signal. In a few lines: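 MIG signal, determined by ELISA, reflects 24 h chemical exposure of human skin primary fibroblasts. DMSO serves as negative control and baseline.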

Read-out in assay [3]: Matrix Metallopeptidase 1 (MMP1), MMP1 (gene 4312)
In words: BSK_hDFCGF_MMP1: BioMAP Diversity Plus: hDFCGF Assay for Matrix Metallopeptidase 1 (MMP1) Biomarker Activity (AID 2283064). The note with it: primary human foreskin fibroblasts; actives raise or lower the signal. In a few lines: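 MMP1 levels quantified by ELISA 24 h after dosing human dermal fibroblast cultures, with parallel SRB total-protein staining for overt cytotoxicity. Data fitted in both directions against DMSO baseline.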

Read-out in assay [4]: Vascular cell adhesion molecule 1 (VCAM1), VCAM1 (gene 7412)
The experiment in a line: BSK_hDFCGF_VCAM1: BioMAP Diversity Plus: hDFCGF Assay for Vascular cell adhesion molecule 1 (VCAM1) Biomarker Activity (AID 2283065).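 As to AC50: VCAM-1 protein level quantified by ELISA after 24 h chemical exposure.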 The following applies: primary human foreskin fibroblasts; actives raise or lower the signal. The method in brief:
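Cells are dosed, cultured for 24 h, then VCAM-1 is quantified by ELISA; signal increases and decreases are both fitted relative to DMSO.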

Read-out in assay [5]: Plasminogen activator inhibitor-1 (PAI1), SERPINE1 (gene 5054)
In words: BSK_hDFCGF_PAI1: BioMAP Diversity Plus: hDFCGF Assay for Plasminogen activator inhibitor-1 (PAI1) Biomarker Activity (AID 2283066). The note with it: primary human foreskin fibroblasts; actives raise or lower the signal. In a few lines: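 ELISA readout of PAI-1 from primary human skin fibroblast cultures, 24 h after compound addition. Gain or loss of signal was fitted bidirectionally against DMSO baseline.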

Read-out in assay [6]: Intercellular Adhesion Molecule 1 (ICAM1), ICAM1 (gene 3383)
In words: BSK_KF3CT_ICAM1: BioMAP Diversity Plus: KF3CT Assay for Intercellular Adhesion Molecule 1 (ICAM1) Biomarker Activity (AID 2283067). The note with it: primary human keratinocytes with fibroblasts; actives raise or lower the signal. In a few lines:
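Dose the keratinocyte/fibroblast co-culture, wait 24 h, measure ICAM-1 by ELISA, then fit increases or decreases against DMSO. Cytotoxicity is checked in parallel cultures by SRB total-protein staining.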

Read-out in assay [7]: Interferon-gamma inducible Protein 10 (IP10), CXCL10 (gene 3627)
In words: BSK_KF3CT_IP10: BioMAP Diversity Plus: KF3CT Assay for Interferon-gamma inducible Protein 10 (IP10) Biomarker Activity (AID 2283068). The following applies: primary human keratinocytes with fibroblasts; actives raise or lower the signal. The method in brief:
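KF3CT co-culture (keratinocytes + foreskin fibroblasts), 24 h compound, IP-10 by ELISA; bidirectional fit vs DMSO baseline.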

A short description of assay [8]: BSK_KF3CT_SRB: Viability Assessment in the BioMAP Diversity Plus: KF3CT Assay (AID 2283069). The following applies: primary human keratinocytes with fibroblasts. In a few lines:
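Cytotoxicity was gauged by SRB staining (0.1% SRB, 10% TCA fixation, 560 nm) of parallel cultures at 24 h. The cells were primary human skin keratinocytes co-cultured with fibroblasts, and activity was fitted in both directions against DMSO.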

Read-out in assay [9]: Interleukin-1 alpha (IL1a), IL1A (gene 3552)
The experiment in a line: BSK_KF3CT_IL1a: BioMAP Diversity Plus: KF3CT Assay for Interleukin-1 alpha (IL1a) Biomarker Activity (AID 2283070). The following applies: primary human keratinocytes with fibroblasts; actives raise or lower the signal. The method in brief: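 IL-1a was detected by ELISA 24 h after chemical treatment of a co-culture of human skin keratinocytes and foreskin fibroblasts. Gain or loss of signal was fitted against the DMSO baseline.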

Read-out in assay [10]: TIMP metallopeptidase inhibitor 2 (TIMP2), TIMP2 (gene 7077)
The experiment in a line: BSK_KF3CT_TIMP2: BioMAP Diversity Plus: KF3CT Assay for TIMP metallopeptidase inhibitor 2 (TIMP2) Biomarker Activity (AID 2283071). The following applies: primary human keratinocytes with fibroblasts; actives raise or lower the signal. In a few lines: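 ELISA readout of TIMP-2 in keratinocyte plus foreskin fibroblast co-cultures (human skin primary cells), 24 h post-dose. Gain or loss of signal fitted relative to DMSO.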

Read-out in assay [11]: Transforming growth factor beta 1 (TGFb1), TGFB1 (gene 7040)
The experiment in a line: BSK_KF3CT_TGFb1: BioMAP Diversity Plus: KF3CT Assay for Transforming growth factor beta 1 (TGFb1) Biomarker Activity (AID 2283072). The following applies: primary human keratinocytes with fibroblasts; actives raise or lower the signal. In a few lines:
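Read-out: ELISA for TGF-b1 in keratinocyte/foreskin fibroblast human skin co-culture, 24 h after dosing; bidirectional curve fit vs DMSO baseline; gain or loss of signal scored.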

Read-out in assay [12]: C-C motif chemokine 2 (Homo sapiens) (UniProt P13500)
In words: BSK_KF3CT_MCP1: BioMAP Diversity Plus: KF3CT Assay for Monocyte Chemoattractant Protein 1 (MCP1/CCL2) Biomarker Activity (AID 2283073). The following applies: primary human keratinocytes with fibroblasts; actives raise or lower the signal. In a few lines: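 Keratinocytes and foreskin fibroblasts were co-cultured, dosed with chemical, and sampled 24 h later. MCP-1 was quantified by ELISA, and the endpoint was analyzed with bidirectional fitting using DMSO as negative control.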

Read-out in assay [13]: Matrix Metallopeptidase 9 (MMP9), MMP9 (gene 4318)
In words: BSK_KF3CT_MMP9: BioMAP Diversity Plus: KF3CT Assay for Matrix Metallopeptidase 9 (MMP9) Biomarker Activity (AID 2283074).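 As to AC50: MMP9 protein level quantified by ELISA in the co-culture.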 The note with it: primary human keratinocytes with fibroblasts; actives raise or lower the signal. In a few lines: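 MMP-9 quantified by ELISA after 24 h chemical treatment of primary human skin keratinocyte/fibroblast co-cultures; gain or loss fitted against DMSO, with parallel SRB staining (0.1% SRB, 560 nm) for overt cytotoxicity.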

Read-out in assay [14]: CD40, CD40 (gene 958)
In words: BSK_LPS_CD40: BioMAP Diversity Plus: LPS Assay for CD40 Biomarker Activity (AID 2283076). The following applies: primary human HUVEC with PBMC; actives raise or lower the signal. In a few lines:
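CD40 signal, measured by ELISA, is fitted in both directions relative to DMSO vehicle. The system is an LPS-driven human vascular primary co-culture of endothelial cells and PBMC, sampled 24 h after compound addition.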

Read-out in assay [15]: E-selectin (Homo sapiens) (UniProt P16581)
The experiment in a line: BSK_LPS_Eselectin: BioMAP Diversity Plus: LPS Assay for Eselectin Biomarker Activity (AID 2283077). The following applies: primary human HUVEC with PBMC; actives raise or lower the signal. In a few lines: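 Signal of E-selectin, detected by ELISA, served as the endpoint; cells were umbilical vein endothelium with PBMC, read 24 h after treatment. DMSO defined baseline, and both increases and decreases were fitted.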

Read-out in assay [16]: Interleukin-8 (IL8), CXCL8 (gene 3576)
The experiment in a line: BSK_LPS_IL8: BioMAP Diversity Plus: LPS Assay for Interleukin-8 (IL8) Biomarker Activity (AID 2283078). The following applies: primary human HUVEC with PBMC; actives raise or lower the signal. In a few lines: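 Endothelial cells and PBMC from human donors are co-cultured, treated with chemicals and LPS, then assayed for IL-8 by ELISA after 24 h. Parallel SRB staining (0.1% SRB after 10% TCA fixation, 560 nm) flags cytotoxicity.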

Assay [17] is described as follows: BSK_LPS_SRB: Viability Assessment in the BioMAP Diversity Plus: LPS Assay (AID 2283079).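 Also: total protein by sulforhodamine B absorbance as a cytotoxicity measure; measured one day after compound addition; fitted in both directions against DMSO so loss or gain of signal counts.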 The following applies: primary human HUVEC with PBMC. The method in brief:
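Overt cytotoxicity was gauged by sulforhodamine B total-protein staining in a primary human vascular endothelial and mononuclear cell co-culture 24 h post-dosing. Activity was fitted in both directions relative to DMSO.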

Read-out in assay [18]: Monocyte Chemoattractant Protein-1 (MCP1), CCL2 (gene 6347)
In words: BSK_LPS_MCP1: BioMAP Diversity Plus: LPS Assay for Monocyte Chemoattractant Protein-1 (MCP1) Biomarker Activity (AID 2283081).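 As to AC50: secreted MCP-1 protein quantified by ELISA in culture supernatant.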 The note with it: primary human HUVEC with PBMC; actives raise or lower the signal. In a few lines: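 LPS-stimulated HUVEC/PBMC co-culture; chemical, 24 h; MCP-1 by ELISA; bidirectional fit vs DMSO; cytotoxicity via SRB (0.1% stain, 10% TCA fix, 560 nm) in parallel wells.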

Read-out in assay [19]: Interleukin-1 alpha (IL1a), IL1A (gene 3552)
The experiment in a line: BSK_LPS_IL1a: BioMAP Diversity Plus: LPS Assay for Interleukin-1 alpha (IL1a) Biomarker Activity (AID 2283080). The note with it: primary human HUVEC with PBMC; actives raise or lower the signal. The method in brief: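 Measured: IL-1 alpha via ELISA at 24 h in LPS-activated human umbilical vein endothelium–PBMC co-culture. Baseline: DMSO, bidirectional fitting.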

Chain of E-selectin (Homo sapiens) (P16581 whole entry, looked up): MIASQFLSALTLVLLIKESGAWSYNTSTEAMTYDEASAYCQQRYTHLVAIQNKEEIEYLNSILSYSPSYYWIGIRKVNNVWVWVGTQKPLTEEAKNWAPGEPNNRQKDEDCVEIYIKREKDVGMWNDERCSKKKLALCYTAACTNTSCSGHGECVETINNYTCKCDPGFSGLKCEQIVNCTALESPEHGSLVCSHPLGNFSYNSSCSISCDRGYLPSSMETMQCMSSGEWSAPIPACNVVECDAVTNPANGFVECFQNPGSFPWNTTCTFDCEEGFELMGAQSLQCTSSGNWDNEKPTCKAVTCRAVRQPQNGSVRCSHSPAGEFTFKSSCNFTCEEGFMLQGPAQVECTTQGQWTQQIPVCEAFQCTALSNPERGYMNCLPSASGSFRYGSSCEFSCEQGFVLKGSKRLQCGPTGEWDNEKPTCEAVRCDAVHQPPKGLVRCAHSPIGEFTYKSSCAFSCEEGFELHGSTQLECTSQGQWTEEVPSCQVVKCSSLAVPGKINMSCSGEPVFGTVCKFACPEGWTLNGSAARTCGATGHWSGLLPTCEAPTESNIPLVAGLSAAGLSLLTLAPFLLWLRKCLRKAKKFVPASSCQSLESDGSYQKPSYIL

Broadly, the AC50 is the midpoint of the concentration-response curve, whichever way the signal moves. As for `O=C(O)Cc1cc(I)c(Oc2ccc(O)c(I)c2)c(I)c1`, the outcome in assay [1], in [2], in assay [4], in assay [6], in assay [9] and in assay [10] was inactive. The outcome in [12], in [14], in assay [15], in assay [16], in assay [17] and in assay [18] was inactive. For the same compound, the AC50 in assay [3] is 19.4 µM (active); in assay [5] it was 10.4 µM (active); in assay [7] it was 26.8 µM (active); in assay [8] it was 25.5 µM (active); in [11], 29.9 µM (active); in assay [13] it was 20 µM (active).

As to `CCOC(=O)O[C@H](C)OC(=O)c1ccc2c(c1)cc(C(=O)NC1CCN(C(C)C)CC1)n2Cc1cc(-c2ccc(Cl)s2)on1`, the half-maximal activity concentration (AC50) was 4.35 µM (active) in assay [1]; 6.08 µM (active) in assay [2]; 6.2 µM (active) in [3]; 3.74 µM (active) in [4]; 3.81 µM (active) in [5]; 9.05 µM (active) in assay [6]. Also, the AC50 was 10.4 µM (active) in assay [7]; 6.24 µM (active) in assay [8]; 6.3 µM (active) in assay [9]; 7.43 µM (active) in assay [10]; 6.7 µM (active) in [11]; 5.86 µM (active) in [12]. In addition, the AC50 in assay [13] was 8.39 µM (active); in assay [14] it was 6.74 µM (active); in assay [15], 10.4 µM (active); in [16] it was 6.76 µM (active); in assay [17], 5.61 µM (active); in assay [18], 8.72 µM (active).

As to `CC1=CC(=O)/C(=C(/C)O)C(=O)O1`, the result in assay [1], in assay [2], in [3], in assay [4], in assay [5] and in [6] was inactive. Besides, the outcome in assay [7], in assay [8], in assay [9], in assay [10], in [11] and in assay [13] was inactive. In addition, the result in assay [14], in [15], in assay [16], in assay [17] and in assay [18] was inactive. In addition, the AC50 in assay [12] was 0.396 µM (active); in assay [19] it was 20 µM (active).

Regarding `COc1cc(C(=O)NC2CCN(C)CC2)ccc1Nc1ncc2c(n1)N(C1CCCC1)CC(F)(F)C(=O)N2C`, the result in [1] was inactive. In addition, the AC50 in assay [2] was 6.25 µM (active); in [3], 18.6 µM (active); in assay [4] it was 2.79 µM (active); in assay [5], 12.2 µM (active); in assay [6] it was 18.6 µM (active); in assay [7], 32.3 µM (active). In addition, the AC50 in [8] was 30.8 µM (active); in assay [9] it was 7.74 µM (active); in [10], 28.9 µM (active); in assay [11], 29.8 µM (active); in [12], 5.37 µM (active); in assay [13], 18.6 µM (active). In addition, the AC50 is 10.1 µM (active) in assay [14]; 22.6 µM (active) in [15]; 18.6 µM (active) in assay [16]; 8.37 µM (active) in assay [17]; 6.03 µM (active) in [19]; 11.7 µM (active) in assay [18].
